According to PubChem BioAssay AID1903 (Southern Research Specialized Biocontainment Screening …, 2009):
Screen size: about 310,000 compounds; about 1,200 (0.39%) were called active. How the calls were made is not given here. A selection follows. Potency and affinity values are given separately.

Molecular target: Large T antigen (Simian virus 40) (UniProt P03070)
Experiment: TAg ATPase/helicase activity blockers – biochemical (AID 1903)
Conditions: SV40 large T antigen ATPase/helicase inhibition assay; at 20 µM; stronger effect = higher value

Sequence of Large T antigen (Simian virus 40) (P03070 whole entry, looked up): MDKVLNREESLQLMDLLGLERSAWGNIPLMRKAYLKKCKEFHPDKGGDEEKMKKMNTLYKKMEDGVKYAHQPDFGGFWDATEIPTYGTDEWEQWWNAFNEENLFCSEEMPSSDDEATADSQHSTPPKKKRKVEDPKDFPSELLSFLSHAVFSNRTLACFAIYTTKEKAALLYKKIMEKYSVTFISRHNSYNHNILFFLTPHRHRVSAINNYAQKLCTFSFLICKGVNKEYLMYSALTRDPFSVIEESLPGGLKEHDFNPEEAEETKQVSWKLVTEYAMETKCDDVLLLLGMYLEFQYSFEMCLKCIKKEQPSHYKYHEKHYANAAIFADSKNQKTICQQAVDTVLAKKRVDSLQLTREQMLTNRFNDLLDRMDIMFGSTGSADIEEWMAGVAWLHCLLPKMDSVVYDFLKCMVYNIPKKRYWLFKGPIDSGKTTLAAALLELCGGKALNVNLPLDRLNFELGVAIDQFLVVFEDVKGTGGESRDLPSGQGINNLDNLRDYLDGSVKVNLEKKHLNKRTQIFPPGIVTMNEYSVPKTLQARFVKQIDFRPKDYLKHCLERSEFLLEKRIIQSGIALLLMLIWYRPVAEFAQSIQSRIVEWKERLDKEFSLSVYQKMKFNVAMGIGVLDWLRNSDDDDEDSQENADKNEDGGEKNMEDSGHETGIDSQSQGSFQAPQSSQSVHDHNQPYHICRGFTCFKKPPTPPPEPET

inhibition, inactive:
Cc1ccccc1N1CC(=O)N(c2ccccc2C)CC1=O 0.89%
Cn1c2ccccc2c(=O)c2ccc(F)cc21 0.83%
COc1cccc(C(=O)NC2CC3CCCC(C2)N3CC(=O)Nc2ccccc2)c1 (stereo not drawn) 34%
O=C(CN1C2CCCC1CC(NC(=O)c1ccccc1)C2)Nc1ccccc1 (stereo not drawn) -14.7%
O=C(CN1C2CCCC1CC(NC(=O)c1ccccc1)C2)NC1CC1 (stereo not drawn) 6.22%
COc1cccc(C(=O)NC2CC3CCCC(C2)N3CC(=O)Nc2ccccc2C(F)(F)F)c1 (stereo not drawn) -1.46%
COc1cc(OC)c(C(=O)NC23CC4CC(CC(C4)C2)C3)cc1OC 3.9%
COC(=O)c1ccc(/C=N/OCC(=O)NCCc2ccc(OC)c(OC)c2)cc1 2.45%
Cn1c(-c2ccccc2)c[n+]2c1-c1ccccc1C2 6.66%
Cc1cccc(N2CCN(C3=NC(=O)C(=C4CCCCC4)S3)CC2)c1 7.31%
CCOc1ccc(NS(=O)(=O)c2ccc(N)cc2)cc1 2.32%
O=C(O)c1cccc2c1C(=O)c1ccccc1C2=O 2.63%
Nc1c(C(=O)O)ccc2c1C(=O)c1ccccc1C2=O 6.68%
CC(C)Oc1ccc(S(=O)(=O)N2CCOCC2)cc1NC(=O)C1CCC1 4.96%
Cc1nn(-c2ccccc2)c(N)c1Sc1ccc([N+](=O)[O-])cc1 -2.9%
COc1c(/C=N/Nc2ccc([N+](=O)[O-])cc2[N+](=O)[O-])c(C)nn1-c1ccccc1 -4.36%
C=CCn1cc(CN2CCC(C(=O)Nc3cccc(-c4cccc(F)c4)c3)CC2)c(C)n1 9.97%
CCN1C(=O)CC(N2CCN(c3ccc(OC)cc3)CC2)C1=O (stereo not drawn) 27.7%
CCN1C(=O)CC(N2CCC(Nc3ccc(F)cc3)CC2)C1=O (stereo not drawn) 0.22%
O=C(OCc1cn(Cc2ccccc2)nn1)c1ccccc1 7.89%
COc1ccc2nc(NC(=O)/C=C/c3ccc4c(c3)OCO4)sc2c1 5.17%
O=C(Oc1ccc(N(C(=O)c2ccncc2)S(=O)(=O)c2ccc(F)cc2)cc1)c1ccncc1 32%
Cc1ccc(S(=O)(=O)N(C(=O)c2ccncc2)c2ccc(OC(=O)c3ccncc3)cc2)c(C)c1 23.4%
C=CCN(c1ccccc1Cl)S(=O)(=O)c1cccc(C(=O)NCCc2ccc(OC)cc2)c1 5.14%
COc1ccccc1CNCC(O)Cn1c2ccccc2c2ccccc21 (stereo not drawn) 16%
O=C(Nc1ccc(NC(=O)c2cccnc2)cc1)c1ccccc1 9.81%
CCN(CC)c1ccc(NC(=O)c2ccc3c(c2)OCO3)c(C)c1 22.6%
CCN(CC)c1ccc(NC(=O)c2ccco2)c(C)c1 38%
CCn1cc(C(=O)Nc2ccc(F)c(F)c2)cn1 16%
CCn1cc(C(=O)Nc2ccc(C)c([N+](=O)[O-])c2)cn1 2.51%
CCN(CC)c1ccc(NC(=O)c2cc(OC)cc(OC)c2)c(C)c1 19.6%
CCc1ccc(NC(=O)c2cccnc2)cc1 21.3%
CCN(CC)c1ccc(NC(=O)c2c(OC)cccc2OC)c(C)c1 24.5%
O=C(CSc1nnc(Cc2ccccc2)n1Cc1ccco1)NC12CC3CC(CC(C3)C1)C2 3.4%
CN(C)C(=O)C1CCC(=O)N1Cc1cccs1 (stereo not drawn) 3.97%
COc1ccc(N=Cc2c(O)n(-c3ccc(OC)cc3)c(=O)c3ccccc23)cc1 17.6%
CCOc1ccccc1N1CC(C(=O)NCCOc2ccccc2OC)CC1=O (stereo not drawn) 3.13%
Cc1ccc(-c2nc(CS(=O)(=O)CC(=O)N3CCN(C)CC3)c(C)o2)cc1 6.58%
Cc1nc2scc(C)n2c(=O)c1S(=O)(=O)N1CCN(c2ccc([N+](=O)[O-])cc2)CC1 13.7%
CCc1ccc(N2CC(C(=O)NC3CC3)CC2=O)cc1 (stereo not drawn) 12.7%
Cc1ccccc1NC(=O)c1cccnc1 -1.13%
Cc1cc(F)ccc1NC(=O)c1cccnc1 3.85%
CCOc1ccc(C(=O)N/N=C/c2ccc(-c3ccc(S(=O)(=O)Nc4ncccn4)cc3)o2)cc1 26.6%
CCCOc1ccc(C(=O)N/N=C/c2ccc(-c3ccc(S(=O)(=O)Nc4ncccn4)cc3)o2)cc1 35.9%
c1ccc2[nH]c(CCCCc3nc4ccccc4[nH]3)nc2c1 5.68%
Nc1cccc(CCc2nc3cc4ccccc4cc3[nH]2)c1 21.5%
O=[N+]([O-])c1ccc2nc(CCCO)[nH]c2c1 -0.4%
c1ccc2[nH]c(CCCc3nc4ccccc4[nH]3)nc2c1 12.5%
Nc1ccc2nc(CCCCc3nc4ccccc4[nH]3)[nH]c2c1 32.7%
OCCCc1nc2ccccc2[nH]1 13.1%
c1csc(-c2nc3ccccc3[nH]2)c1 -3.54%
Nc1ccc2oc(-c3cccs3)nc2c1 5.03%
CCOC(=O)C1=C(COC(=O)/C=C/c2ccc(OC)cc2OC)NC(=O)NC1C (stereo not drawn) 3.33%
CCc1noc(C)c1C(=O)Oc1ccc(N(C)S(=O)(=O)c2ccccc2)cc1 12.4%
Cc1nn(-c2ccccc2)c(Cl)c1/C=N/NC(=O)c1ccnn1C 19.3%
O=C(O)c1ccc(/C=N/Nc2ccc(F)cc2F)cc1 9.08%
COc1cccc(CC(NC(C)=O)C(=O)NC2CCN(S(=O)(=O)c3ccc(NC(C)=O)cc3)CC2)c1 (stereo not drawn) 12.6%
COc1ccc(OC)c(N(CC(=O)NCc2ccccn2)S(C)(=O)=O)c1 5.82%
COc1ccc(/C=N/NC(=O)c2ccccc2OC)cc1COc1ccc(C)cc1 1.22%
O=C(c1ccc2c(c1)OCO2)N(c1ccc(F)cc1)C1C=CS(=O)(=O)C1 (stereo not drawn) -0.44%
CCOc1cc(/C=C/c2ccc3cccc([N+](=O)[O-])c3n2)ccc1O 3.61%
CCOc1cc(/C=C/c2cc(C(=O)O)c3ccccc3n2)ccc1O 31%
COc1ccc(/C=N/NC(=O)c2ccc(=O)n(C)c2)cc1OC 3.81%
CCC(=NC)C1=C(O)CC(c2ccccc2)CC1=O (stereo not drawn) 3.84%
CCC(=Nc1ccccc1OC)C1=C(O)CC(c2ccccc2)CC1=O (stereo not drawn) 2.58%
O=C1c2cccnc2C(=O)N1Cc1ccc(S(=O)(=O)NCc2ccco2)cc1 14.4%
N#C/C(=C\c1ccc(Br)s1)C(=O)N1CCN(c2ccccc2)CC1 7.79%
CN(C)C(CNC(=O)c1ccc2nc[nH]c2c1)c1ccccc1 (stereo not drawn) 12.7%
NC1=NC(=O)/C(=C\c2cccs2)S1 16.2%
NC1=NC(=O)/C(=C/c2cccs2)S1 3.51%
COc1cccc(C(=O)CN(C(=O)c2ccc(Cl)c(Cl)c2)N2C(=O)C3CCCCC3C2=O)c1 (stereo not drawn) 24.4%
COc1ccccc1C(=O)COC(=O)CCCN=C1NS(=O)(=O)c2ccccc21 11.1%
Oc1ccc(Br)cc1-c1cc(-c2ccccc2)n[nH]1 23.6%
Nc1cc(-c2ccc(Br)cc2)[nH]n1 8.97%
O=C1c2ccccc2CC1Sc1nnc(-c2ccccn2)o1 (stereo not drawn) 13.2%
CCC(Sc1nnnn1-c1ccccc1)C(=O)NC(C)c1ccccc1 (stereo not drawn) 1.1%
Cc1ccc(Nc2ccccc2)cc1 9.98%
c1ccc(Nc2ccccc2)cc1 12.1%
CN(Cc1nc(-c2cnccn2)no1)CC(O)c1ccccc1 (stereo not drawn) 9.11%
COc1cc(/C(C)=N\NC(=O)CSc2nc3ccccc3n2C)ccc1O 25.3%
COc1ccc(/C(C)=N\NC(=O)CSc2nnc(C)s2)cc1 4.01%
C/C(=N\NC(=O)CSc1nnc(C)s1)c1ccc(O)cc1 26.9%
C/C(=N\NC(=O)CSc1nc2ccccc2[nH]1)c1ccncc1 5.69%
Cc1ccc(CNC(=O)c2nn(C)c(C)c2[N+](=O)[O-])cc1 10.1%
O=S(=O)(NCC1CCCN(Cc2ccccc2O)C1)c1cccc2cccnc12 (stereo not drawn) 21.3%
S=C(NCCSCc1c(Cl)cccc1Cl)Nc1ccccc1 3.66%
O=C(NC(NC1CCS(=O)(=O)C1)C(Cl)(Cl)Cl)c1cccc(Cl)c1 (stereo not drawn) 26%
c1cc(CNc2ccc3c(c2)OCO3)ccn1 25.9%
S=C(NCc1cccnc1)Nc1ccc2c(c1)OCO2 9.73%
CCN(CC)c1ccc(NC(=O)COC(=O)/C=C/c2nc3ccccc3s2)cc1 37.1%
O=C(COC(=O)c1ccc2ccccc2n1)NCc1ccccc1 6.87%
O=C(COC(=O)c1cccs1)Nc1ccccc1 -1.96%
O=C(COC(=O)COc1ccccc1[N+](=O)[O-])Nc1cccc(Br)c1 -10.5%
CCN(c1ccc(NC(=O)COC(=O)c2cccs2)cc1)C(C)C 25.9%
COc1cccc(NC(=O)COC(=O)COc2ccccc2[N+](=O)[O-])c1 7.61%
CCCCCSc1nnc2c(n1)OC(C)N(C(C)=O)c1ccccc1-2 (stereo not drawn) 5.71%
N#Cc1nc(COc2ccccc2Cl)oc1NCc1ccco1 15.3%
Cc1cc(C)nc(SCCC(=O)Nc2ccccc2)n1 -11.3%
